# According to PubChem BioAssay:
# Calls of active or inactive are those of the source. Unless noted, how the calls were made is not given here.
# Key:
# [1] = A549 cell viability effects, profiling panel, calcein-AM fluorescence, 48 h, basal (AID 1162); conditions: higher = more signal; further: test concentration not given here
# [2] = adipocyte viability effects, profiling panel, cell-based, 3T3-L1 adipocytes, calcein-AM fluorescence, 48 h, basal (AID 1163); conditions: 3T3-L1 adipocytes viability, higher = more signal; further: test concentration not given here
# [3] = HepG2 cell viability effects, profiling panel, calcein-AM fluorescence, 48 h, basal (AID 1164); conditions: higher = more signal; further: test concentration not given here
# [4] = MM1S cell viability effects, profiling panel, calcein-AM fluorescence, 48 h, basal (AID 1165); conditions: higher = more signal;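 further: viability of MM1S multiple myeloma cells under basal unstimulated conditions; test concentration not given here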
# [5] = basal RPMI8226 viability, no added stimulus, profiling panel, cell-based, calcein-AM fluorescence, 48 h, PK04 Diversity Set (AID 1166); conditions: RPMI8226 myeloma viability, higher = more signal;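 further: cells grown under basal conditions without added stimulus; test concentration not given here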
# [6] = basal HepG2 mitochondrial membrane potential changes, profiling panel, cell-based, JC-1 fluorescence, 24 h, 100 nL compound (AID 1167); conditions: higher = more signal; further: test concentration not given here
# [7] = basal 3T3-L1 adipocyte mitochondrial potential changes, profiling panel, cell-based, JC-1 fluorescence, 3T3-L1 adipocytes, 24 h, 100 nL compound (AID 1168); conditions: JC-1 mitochondrial fluorescence, higher = more signal, called active from +8 up or from −8 down; further: test concentration not given here
# [8] = basal RPMI8226 mitochondrial membrane potential changes, profiling panel, cell-based, JC-1 fluorescence, 24 h, 100 nL compound (AID 1169); conditions: RPMI8226 myeloma, JC-1 mitochondrial potential fluorescence, higher = more signal; further: test concentration not given here
# [9] = basal MM1S mitochondrial membrane potential changes, profiling panel, cell-based, JC-1 fluorescence, 24 h, 100 nL compound (AID 1170); conditions: higher = more signal; further: test concentration not given here
# [10] = A549 lung cancer cell viability effects, profiling panel, resazurin fluorescence, 24 h, PK04 Diversity Set (AID 1171); conditions: higher = more signal, called active from +8 up or from −8 down; further: test concentration not given here
# [11] = HepG2 liver cancer cell viability effects, profiling panel, resazurin fluorescence, 24 h, PK04 Diversity Set (AID 1172); conditions: higher = more signal; further: test concentration not given here
# [12] = basal S. cerevisiae growth modulation, no modifier, primary screen, OD600, strain BY4716, 24 h, basal condition (AID 1173); conditions: OD600, 24 h, higher = more signal, called active from +8 up or from −8 down
# [13] = MM1S myeloma cell viability, profiling panel, resazurin fluorescence, basal, 24 h, PK04 Diversity Set (AID 1174); conditions: higher = more signal, called active from +8 up or from −8 down;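 further: MM1S multiple myeloma cell line; test concentration not given here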
# [14] = biological target: Dihydroorotate dehydrogenase (quinone), mitochondrial (Plasmodium falciparum (isolate 3D7)) (UniProt Q08210); test: PfDHODH enzyme inhibitors, primary screen, biochemical, C-terminal His tag, absorbance 600 nm (AID 1175); conditions: DCIP absorbance 600 nm, higher = more signal, called active from +8 up or from −8 down;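 further: recombinant parasite enzyme with a five histidine tag at its C terminus; test concentration not given here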
# Sequence of Dihydroorotate dehydrogenase (quinone), mitochondrial (Plasmodium falciparum (isolate 3D7)) (Q08210 whole entry, looked up): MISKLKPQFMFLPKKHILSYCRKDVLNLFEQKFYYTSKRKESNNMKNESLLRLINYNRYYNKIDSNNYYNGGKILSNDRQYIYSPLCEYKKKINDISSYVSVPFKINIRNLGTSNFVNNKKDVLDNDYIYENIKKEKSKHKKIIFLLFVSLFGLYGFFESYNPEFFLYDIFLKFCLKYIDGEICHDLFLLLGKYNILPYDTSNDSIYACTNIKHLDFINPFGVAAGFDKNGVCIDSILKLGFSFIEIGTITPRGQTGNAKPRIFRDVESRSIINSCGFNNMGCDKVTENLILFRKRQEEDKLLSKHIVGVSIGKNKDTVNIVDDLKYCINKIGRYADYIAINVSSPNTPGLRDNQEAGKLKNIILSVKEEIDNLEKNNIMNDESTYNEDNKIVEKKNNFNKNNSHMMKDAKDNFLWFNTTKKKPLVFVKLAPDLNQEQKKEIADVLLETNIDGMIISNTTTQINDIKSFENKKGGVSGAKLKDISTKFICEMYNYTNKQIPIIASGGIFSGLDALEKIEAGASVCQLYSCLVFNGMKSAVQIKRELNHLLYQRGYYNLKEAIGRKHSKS
# [15] = P. aeruginosa biofilm formation inhibitors, primary screen, strain PAO1, LB-PBS medium, absorbance 600 nm (AID 1176); further: test concentration not given here; conditions: P. aeruginosa PAO1 growth/biofilm, A600, 12 h; higher = more signal
# [16] = S. cerevisiae RM11-1a growth modifiers, primary screen, strain RM11-1a, OD600, basal, 24 h (AID 1177); conditions: OD600, 24 h, higher = more signal, called active from +8 up or from −8 down;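 further: cultures grown under basal conditions with no added stressor; test concentration not given here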
# [17] = E. coli acrAB mutant growth effects, primary screen, E. coli filamentation inducers, strain DRC39, OD650, 24 h (AID 1178); conditions: higher = more signal, called active from +8 up or from −8 down;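 further: growth measured as culture turbidity by optical density at 650 nm; test concentration not given here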
# [18] = E. coli acrAB mutant growth effects, primary screen, E. coli filamentation inducers, strain DRC39, OD650, 48 h (AID 1179);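 further: screen aims at cell division blockers that make cells filament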; conditions: E. coli DRC39 delta-acrAB growth, higher = more signal, called active from +8 up or from −8 down
# [19] = RPMI8226 myeloma cell viability, profiling panel, resazurin fluorescence, basal, 24 h, PK04 Diversity Set (AID 1180); conditions: higher = more signal;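 further: RPMI8826 multiple myeloma cell line at 5000 cells per well; test concentration not given here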
# [20] = biological target: E3 ubiquitin-protein ligase XIAP (Homo sapiens) (UniProt P98170); test: XIAP binders, primary screen, biophysical, small-molecule microarray, fluorescence 635 nm (AID 1181); conditions: small-molecule microarray binding, higher = more signal;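 further: score merges 667 nm emission and signal to noise over triplicate slides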
# Sequence of E3 ubiquitin-protein ligase XIAP (Homo sapiens) (P98170 whole entry, looked up): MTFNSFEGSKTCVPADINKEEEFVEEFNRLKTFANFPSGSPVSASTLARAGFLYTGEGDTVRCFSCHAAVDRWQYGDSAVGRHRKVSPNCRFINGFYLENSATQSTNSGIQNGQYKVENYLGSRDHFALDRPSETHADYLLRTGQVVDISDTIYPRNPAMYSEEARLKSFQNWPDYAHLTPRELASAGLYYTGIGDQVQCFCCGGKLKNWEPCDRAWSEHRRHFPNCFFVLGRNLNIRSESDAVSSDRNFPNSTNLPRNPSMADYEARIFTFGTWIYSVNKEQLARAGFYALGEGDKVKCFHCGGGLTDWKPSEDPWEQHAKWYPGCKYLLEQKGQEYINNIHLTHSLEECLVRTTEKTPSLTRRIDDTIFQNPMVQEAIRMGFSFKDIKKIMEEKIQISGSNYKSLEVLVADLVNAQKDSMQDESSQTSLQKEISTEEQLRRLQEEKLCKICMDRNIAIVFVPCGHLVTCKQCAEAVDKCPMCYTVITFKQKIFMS
SMILES,z-score [1],z-score [2],z-score [3],z-score [4],z-score [5],z-score [6],z-score [7],z-score [8],z-score [9],z-score [10],z-score [11],z-score [12],z-score [13],composite z-score [14],z-score [15],z-score [16],z-score [17],z-score [18],z-score [19],composite z-score [20]
COc1ccc(CCNC(=O)[C@@]2(Sc3ccc(C)cc3)CC(=O)N(Cc3ccccc3Cl)[C@@H]2c2ccc(CO)cc2I)cc1,0.507,-1.07,0.334,-1.41,-1.54,0.167,-0.0114 (inactive),-0.474,-1.96,-0.478 (inactive),0.254,-4.37 (inactive),-2.75 (inactive),-0.725 (inactive),0.379 (inactive),-1.37 (inactive),0.853 (inactive),1.36 (inactive),-1.71,0.0512
CC(C)OC(=O)CC(=O)CC(O)c1ccc(C#N)cc1 (stereo not given),0.633,0.612,1.01,0.526,-0.116,0.615,0.497 (inactive),-0.0971,-1.44,0.617 (inactive),0.602,-0.0106 (inactive),0.8 (inactive),-1.12 (inactive),-0.088 (inactive),-0.608 (inactive),-0.0611 (inactive),1.44 (inactive),1.43,-0.194
CCCNC(=O)[C@@H]1c2ccccc2C(=O)N(Cc2ccccc2)[C@H]1c1ccc(CO)cc1,0.756,1.38,0.817,-0.183,0.502,2.12,-1.28 (inactive),-0.681,-0.549,0.528 (inactive),-0.898,0.215 (inactive),0.0254 (inactive),0.939 (inactive),1.27 (inactive),0.797 (inactive),-0.229 (inactive),-0.969 (inactive),0.477,-0.276
Cc1ccccc1C(O)C1C=CC2C(=O)N(C)C(=O)C2N1Nc1ccccc1 (stereo not given),0.262,-1.23,-0.284,-0.143,-0.272,-1.96,-1.19 (inactive),-0.317,-0.00815,-0.621 (inactive),-1.19,-0.532 (inactive),-1.32 (inactive),-0.513 (inactive),1.07 (inactive),-0.547 (inactive),-0.688 (inactive),-0.611 (inactive),-1.61,0.179
COc1ccc(C#Cc2ccc3c(c2)[C@]2(C(=O)N3)[C@H](c3ccc(O)cc3)N3[C@H](c4ccccc4)[C@H](c4ccccc4)OC(=O)[C@H]3[C@@H]2C(=O)NC[C@H](O)c2ccccc2)cc1,-1.1,0.72,-0.513,-3,-4.58,-1.8,1.94 (inactive),-1.12,-1.3,-0.475 (inactive),-0.689,1.81 (inactive),-2.56 (inactive),-3.64 (inactive),0.325 (inactive),2.71 (inactive),0.106 (inactive),0.105 (inactive),-4.1,-0.0749
CCOC(=O)C[C@H]1[C@H](OC(=O)c2ccccc2-c2ccccc2)[C@@H](NC(=O)c2ccc3ccccc3c2)c2cc(OCCCO)ccc2N1C(=O)c1ccc2ccccc2n1,0.135,0.487,-0.0645,-0.957,-0.442,0.732,2.16 (inactive),-0.337,-0.615,0.735 (inactive),1.33,0.682 (inactive),0.288 (inactive),0.428 (inactive),-0.271 (inactive),0.876 (inactive),0.672 (inactive),0.641 (inactive),0.726,-0.144
C=CCNC(=O)[C@@H]1[C@H]2C(=O)O[C@H](c3ccccc3)[C@H](c3ccccc3)N2[C@H](c2ccc(OCCO)cc2)[C@@]12C(=O)Nc1ccccc12,1.66,1.59,0.521,0.491,0.0581,-0.912,1.01 (inactive),-0.725,0.224,-0.0995 (inactive),0.61,-1.67 (inactive),-0.0761 (inactive),-2.04 (inactive),3.15 (inactive),-0.412 (inactive),1.34 (inactive),0.548 (inactive),-0.0855,0.0192
COC(=O)[C@@]1(Cc2ccccc2)[C@H]2c3cc(C(=O)N(C)C)n(Cc4cc(C)n(C)n4)c3C[C@H]2CN1C(=O)c1ccccc1,-0.997,0.461,0.0271,-0.47,-0.965,1.17,-1.24 (inactive),-0.0807,0.0916,-0.236 (inactive),-1.03,0.289 (inactive),-0.99 (inactive),-0.857 (inactive),0.687 (inactive),-0.211 (inactive),-1.12 (inactive),-0.944 (inactive),-0.566,0.0737
O=C1C2C=CC(C(O)c3ccc(B(O)O)cc3)N(Nc3ccccc3)C2C(=O)N1c1ccccc1 (stereo not given),-1.52,-0.305,-1.38,-1.74,-2.12,-2.75,-0.654 (inactive),-0.162,-0.613,-0.742 (inactive),-1.28,-0.841 (inactive),-1.35 (inactive),-0.395 (inactive),0.546 (inactive),0.0003 (inactive),0.17 (inactive),-0.346 (inactive),-1.59,0.0623
